Compound activity (PubChem BioAssay)
An excerpt weighted towards active compounds, which were near 1.3% of everything screened.
MEX-5 binding: C. elegans MEX-5 TCR-2 RNA binding activity; activity score (negative = inhibition of binding), % at 10 µM; MEX-5/FITC-TCR2 RNA binding, fluorescence polarization; stronger effect = lower value; hit rate 0.38% among 300,000; Q9XUB2;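 active means inhibition past about -25% in most replicates, and total fluorescence under double the plate's negative control median, limit read from the data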;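 further: 0% = DMSO and -100% = 5 µM competing unlabeled TCR2 RNA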
Bcl-xL primary: inhibitors of human Bcl-xL. GST-Bcl-xL / FITC-Bim BH3 peptide fluorescence polarization. Q07817. hit rate 0.7% among 320,000. inhibition, % at 10.9 µM. AID 2129;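 active means inhibition above the mean of all tested compounds plus 3 SD, cutoff set per campaign, cut at about 30% in these data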;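 further: 0% = DMSO wells and 100% = unlabeled Bim-BH3 peptide competitor; inhibitors lower millipolarization by displacing the labeled peptide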
Target sequence (Q07817 whole entry, looked up): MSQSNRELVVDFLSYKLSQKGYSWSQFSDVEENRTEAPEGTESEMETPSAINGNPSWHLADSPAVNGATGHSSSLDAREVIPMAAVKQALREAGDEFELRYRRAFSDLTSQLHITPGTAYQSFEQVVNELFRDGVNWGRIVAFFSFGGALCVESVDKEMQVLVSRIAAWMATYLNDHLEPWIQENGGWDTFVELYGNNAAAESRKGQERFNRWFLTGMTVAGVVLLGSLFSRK
EBV gp42 block: blocks Epstein-Barr virus glycoprotein 42 binding; Fluorescence polarization binding assay, mP read-out; hit rate 0.42% among 220,000; inhibition, % (tested at 21.74 µM); Q1HVG2; in the data active means inhibition above about 50%
Target sequence (Q1HVG2 whole entry, looked up): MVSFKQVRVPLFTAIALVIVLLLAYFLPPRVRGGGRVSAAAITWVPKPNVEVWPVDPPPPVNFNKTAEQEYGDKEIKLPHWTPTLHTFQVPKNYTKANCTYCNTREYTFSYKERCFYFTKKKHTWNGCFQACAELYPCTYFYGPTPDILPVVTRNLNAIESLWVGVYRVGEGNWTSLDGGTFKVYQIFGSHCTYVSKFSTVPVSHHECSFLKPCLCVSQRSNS
eLon inh: inhibits E. coli Lon protease. purified E. coli Lon protease, fluorescence polarization. P0A9M0. hit rate 0.42% among 360,000. inhibition, % at 7.94 µM. AID 602123; in the data active means inhibition above about 13%, passing the limit was not always enough;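 further: 0% = enzyme with probe and DMSO and 100% = no enzyme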
GLD-1 TGE inh: GLD-1-TGE RNA interaction inhibition (C. elegans). purified GLD-1 + fluorescein TGE RNA, fluorescence polarization. inhibition, % at 5.96 µM. hit rate 0.44% among 320,000. AID 2280;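 active means percent inhibition above a per-plate cutoff, the plate mean of test compounds plus 3 SD, cut at about 30% in these data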;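 further: 0% = DMSO wells with GLD-1 and probe and 100% = wells lacking GLD-1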
Active calls of the source: *.

What do the screens show for `Cc1nnc(N2C(=O)C(O)=C(C(=O)c3ccco3)C2c2ccc(C(C)(C)C)cc2)s1` (configuration not stated)?
MEX-5 binding: -5; Bcl-xL primary: 33*; EBV gp42 block: 40; eLon inh: -8; GLD-1 TGE inh: 32*

Results for Cc1[nH]nc2c1C1(CCN(Cc3ccccc3)CC1)C(C#N)=C(N)O2 ?
MEX-5 binding: -2; Bcl-xL primary: 40*; EBV gp42 block: 17; eLon inh: -9; GLD-1 TGE inh: 17

How did Cn1c(O)c(C2=c3ccccc3=NC2=O)[nH]c1=S do in these assays?
MEX-5 binding: -1; Bcl-xL primary: 12; EBV gp42 block: -19; eLon inh: 6; GLD-1 TGE inh: 3

How did C[C@@H]1Cc2c(O)c(O)cc(O)c2C(=O)O1 do in these assays?
MEX-5 binding: -45*; Bcl-xL primary: 7; EBV gp42 block: -1; eLon inh: -1; GLD-1 TGE inh: 11

How did CC(C)=CCC[C@H](C)C[C@@H]1Cc2[nH][nH]c(=O)c2[C@H](c2ccc(Cl)cc2)O1 do in these assays?
eLon inh: -4

How did CCN(CC)c1ccc2cc(-c3nc4ccccc4n3C)c(=O)oc2c1 do in these assays?
MEX-5 binding: -10; Bcl-xL primary: 27; EBV gp42 block: 2; eLon inh: -173; GLD-1 TGE inh: -59

What do the screens show for `COc1ccc(N2CCN(S(=O)(=O)CCNC(=O)C3CC3)CC2)cc1`?
MEX-5 binding: -2; Bcl-xL primary: 1; eLon inh: 7; GLD-1 TGE inh: -1

Results for CC(C)N1CCc2c(sc(NC(=O)c3ccc(C(=O)c4ccccc4)cc3)c2C(N)=O)C1 ?
MEX-5 binding: 4; Bcl-xL primary: -23; eLon inh: -47; GLD-1 TGE inh: -26

What do the screens show for `COc1ccc(NC(=O)Cc2coc3cc(C)c(C(C)C)cc23)cc1S(=O)(=O)N1CCOCC1`?
MEX-5 binding: 1; Bcl-xL primary: -9; EBV gp42 block: -53; eLon inh: -22; GLD-1 TGE inh: -9

How did O=C1C([N+](=O)[O-])=C(O)c2cccc3cccc1c23 do in these assays?
MEX-5 binding: -40*

Results for Oc1ccc(N2CCN(c3nc(-c4cccs4)nc4ccccc34)CC2)cc1 ?
MEX-5 binding: -1; Bcl-xL primary: 32*; EBV gp42 block: -15; eLon inh: 1; GLD-1 TGE inh: 8

How did CC(=O)c1ccccc1OCC(=O)Nc1cccc(S(=O)(=O)N2CCCC2)c1 do in these assays?
Bcl-xL primary: 0; eLon inh: 0; GLD-1 TGE inh: -3

What do the screens show for `CC(C)OCCCNC(=O)C(=O)NCCCOC(C)C`?
MEX-5 binding: -1; Bcl-xL primary: 40*; EBV gp42 block: 6; eLon inh: -9; GLD-1 TGE inh: 19

What do the screens show for `CCN(CC)C(=O)C(C(=O)c1cccc([N+](=O)[O-])c1)n1cc(Cl)ccc1=O` (configuration not stated)?
MEX-5 binding: -1; Bcl-xL primary: 2; EBV gp42 block: 17; eLon inh: 1; GLD-1 TGE inh: 4

What do the screens show for `O=c1[nH]c2cc3c(cc2cc1CN(Cc1cccs1)Cc1nnnn1Cc1ccco1)OCCO3`?
MEX-5 binding: 2; Bcl-xL primary: 20; EBV gp42 block: -7; eLon inh: 7; GLD-1 TGE inh: -9

What do the screens show for `O=C1/C(=C\c2cccc(O)c2O)SC(=S)N1Cc1ccccc1`?
MEX-5 binding: -1; Bcl-xL primary: 16; eLon inh: 1; GLD-1 TGE inh: 5

How did CN(C)Cc1c(O)ccc2cc(-c3nc4ccccc4n3C)c(=O)oc12 do in these assays?
MEX-5 binding: -3; Bcl-xL primary: 52*; eLon inh: -19; GLD-1 TGE inh: 22

What do the screens show for `CCN1CCc2nc3sc(C(=O)N4CCc5ccccc5C4)c(N)c3cc2C1`?
MEX-5 binding: 0; Bcl-xL primary: 29; eLon inh: -15; GLD-1 TGE inh: 22

What do the screens show for `Cc1cccn2c(=O)c3cc(S(=O)(=O)c4ccccc4)c(=N)n(CC4CCCO4)c3nc12` (configuration not stated)?
MEX-5 binding: -39*; Bcl-xL primary: 5; EBV gp42 block: -1; GLD-1 TGE inh: -3

How did N#C/C(=N\Nc1ccc(Cl)cc1)C(=O)c1ccsc1 do in these assays?
MEX-5 binding: -38*; Bcl-xL primary: 6; EBV gp42 block: -4; eLon inh: -1; GLD-1 TGE inh: -1

Results for Oc1[nH]c2ccccc2c1N=Nc1ccccc1F ?
MEX-5 binding: inconclusive; Bcl-xL primary: -108; EBV gp42 block: -231; eLon inh: inactive; GLD-1 TGE inh: -143

Results for CCOC(=O)C1(C)CCN1C(=O)c1c(F)cccc1F (configuration not stated) ?
eLon inh: -2
